Shown are actives, neighbours in structure and some others; about 0.92% of the full set was active somewhere.
Luc counter – Counterscreen for Luciferase (Kinase-Glo TM) Inhibition. 200,000 compounds, 0.28% hits. AID 1379, 2008. Kinase-Glo luciferase, ATP luminescence, 8 min. Potency, µM (titrated, usually from 38.3 µM), usual class: inhibitors; note: nearly all actives have a fitted effect of over 60% in size
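Recombinant Kinase-Glo luciferase, 10 uM ATP (linear range), luciferin; imidazole pH 7.2 / KCl / MgCl2 / Tween / BSA buffer; 8 min RT; luminescence.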
RXFP1 antag – qHTS Assay for Antagonists of the Relaxin Receptor RXFP1; activity change, negative = inhibition, % at 57.5 µM; 350,000 compounds, 0.59% hits; Relaxin receptor 1 (Homo sapiens), Q9HBX9; HEK293-RXFP1, relaxin-stimulated cAMP HTRF, 30 min; stronger effect = lower value;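 active = activity change of -60% or lower, but not beyond a set lower limit; inconclusive = change between -60% and -40%, or beyond the set limit; inactive = change above -40%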
GALK inh – qHTS Assay for Inhibitors of Human Galactokinase (GALK); Potency, µM (highest dose often 57.5 µM), most hits filed as inhibitors; Purified GALK, Kinase-Glo residual ATP luminescence; P51570; 270,000 compounds, 0.007% hits
Target sequence (P51570 whole entry, looked up): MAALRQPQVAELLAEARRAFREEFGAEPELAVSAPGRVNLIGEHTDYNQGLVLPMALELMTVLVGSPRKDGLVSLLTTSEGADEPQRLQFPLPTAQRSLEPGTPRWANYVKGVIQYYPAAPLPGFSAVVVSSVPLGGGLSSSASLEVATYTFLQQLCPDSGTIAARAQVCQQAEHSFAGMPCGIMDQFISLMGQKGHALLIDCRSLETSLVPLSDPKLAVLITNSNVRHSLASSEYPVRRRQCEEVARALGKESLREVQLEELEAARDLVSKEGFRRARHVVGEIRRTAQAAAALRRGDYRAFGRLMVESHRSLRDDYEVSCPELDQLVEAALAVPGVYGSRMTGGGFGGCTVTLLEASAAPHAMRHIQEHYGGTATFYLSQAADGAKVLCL
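Galactose (100 uM) and ATP (35 uM) were turned over by 5 nM GALK for 1 h at RT. Kinase-Glo Plus then converted the remaining ATP into a luminescent signal.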
RXFP1 agonist – qHTS Assay for Agonists of the Relaxin Receptor RXFP1; HEK293T-RXFP1 cAMP TR-FRET, 30 min; response scale: percent of porcine relaxin response, buffer zero; Potency, µM (doses to about 57.5 µM), hits mostly activators; 370,000 compounds, 0.3% hits; AID 2676, 2010; note: nearly all actives have a fitted effect of over 60% in size
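HEK293 cells stably expressing RXFP1, treated 30 min at 37C with compounds plus PDE4 inhibitor Ro 20174; cAMP measured by HTRF TR-FRET. Normalized to buffer and 29 nM porcine relaxin; EC50 by Hill fit.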
PKM2 activator – qHTS Assay for Activators of Human Muscle isoform 2 Pyruvate Kinase. Pyruvate kinase PKM (Homo sapiens), P14618. purified PKM2, Kinase-Glo ATP luminescence, activation; response scale: 0% is enzyme alone, no compound. 260,000 compounds, 0.34% hits. Potency, µM (top dose mostly 57.5 µM), most hits filed as activators; note: nearly all actives have a fitted effect of over 55% in size
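ATP formation by purified human PK-M2, quantified via coupled luciferase luminescence after 1 h at room temperature with 0.1 mM ADP and 0.5 mM PEP final.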
miR-21 act – qHTS Assay for Modulators of miRNAs and/orActivators of miR-21; HeLa miR-21 FLuc reporter, luciferase, 48 h; Potency, µM (titrated, usually from 38.3 µM), hits mostly activators; 340,000 tested, under 10 active; AID 2288, 2010;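 note: miR-21 action dims this reporter so a rising signal means less miR-21 action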
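HeLa cells stably expressing CMV-driven firefly luciferase with a downstream miR-21 binding sequence, endogenously expressing miR-21, were treated with titrations (up to about 40uM final) for 48 hours at 37 degree Celsius. Luciferase luminescence was read after lysis.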
A number is an active result; i = inactive; ? = inconclusive; nt = no result given; [ ] = another dose, or the depositor's remark. Unless noted, calls come from the whole dose curve; as a rule, active = well fitted curve in the direction sought with a large enough effect; inconclusive = small, poorly fitted or top-dose-only effect, or another doubt; inactive = no such curve, though single readings can be large; an effect the other way counts as inactive or inconclusive.

SMILES | Luc counter | RXFP1 antag | GALK inh | RXFP1 agonist | PKM2 activator | miR-21 act
O=C(CSc1ccc(F)cc1)N1CCN(S(=O)(=O)c2ccccc2)CC1 | i | i | i | i | 3.2µM | i
O=C(O)c1cccc(Cn2c(Cl)c(/C=N/Nc3ccccc3)sc2=O)c1 | i | -74 | i | i | i | i
Cc1cnc(CNC(=O)C2CCC(=O)N(CCc3ccc(Cl)cc3)C2)cn1 (stereo not drawn) | nt | i | nt | i | i | i
CC(=O)Oc1ccc2c(c1)CC[C@@H]1[C@@H]2CC[C@]2(C)[C@@H](O)CC[C@@H]12 | nt | i | nt | nt | nt | nt
COc1ccccc1NC(=O)Nc1nc(CC(=O)NCc2ccc(F)cc2)cs1 | nt | -76 | nt | i | nt | nt
CCn1c(/C=C/c2ccccc2)nc2ccccc21 | 10µM | i | i | i | i | i
COCCNC(=O)C(OC(=O)c1nsc(Cl)c1Cl)C(C)C (stereo not drawn) | i | i | i | 18µM | i | i
CCCC(=O)NC(c1ccco1)c1cc(Cl)c2cccnc2c1O (stereo not drawn) | i | -66 | i | i | i | i
CCCCC#Cc1nc(N)c2ncn([C@@H]3O[C@H](C(=O)NCC)[C@@H](O)[C@H]3O)c2n1 | i | nt | nt | nt | nt | nt
O=C(CNC(=O)c1ccc(F)cc1)N/N=C/c1cccnc1 | nt | i | i | i | i | i
NC[C@H]1O[C@H](O[C@H]2[C@H](O)[C@@H](O[C@H]3O[C@H](CO)[C@@H](O)[C@H](N)[C@H]3O)[C@H](N)C[C@@H]2N)[C@H](N)[C@@H](O)[C@@H]1O | nt | i | nt | nt | nt | nt
CCS(=O)(=O)c1oc(-c2ccc(F)cc2)nc1S(=O)(=O)c1ccc(Br)cc1 | nt | -102 | nt | i | nt | ?
Oc1ccc(Cl)cc1N=Nc1ccccc1 | nt | i | i | i | i[11.5 µM] | i
COc1ccc(C(=O)/C(=C\c2ccco2)N2C=CC=CC2=C(C#N)C#N)cc1 | i | -75 | i | i | i | ?
Cc1cc(C)cc(N2C(=O)CC(c3ccc(C(F)(F)F)cc3)C3=C2COC3=O)c1 (stereo not drawn) | nt | i | nt | i | nt | i
COc1cc(OC)cc(-n2nc(C(=O)NCCCN3CCOCC3)c3ccccc3c2=O)c1 | i | i | i | i | i | i
Cc1ccc(S(=O)(=O)N2CCN(C(=O)CSc3ccc(Cl)cc3)CC2)cc1 | nt | i | i | i | 14µM | i
C=CCOC(=O)C1=C(C)N(C)C(=O)NC1c1cc2c(cc1Br)OCO2 (stereo not drawn) | i | -74 | i | i | i | i
O=C(NCC(c1ccco1)N1CCCC1)c1cc(=O)[nH]c2ccccc12 (stereo not drawn) | nt | i | nt | nt | nt | nt
O=S(=O)(/N=C(\c1ccccc1)N1CCOCC1)c1ccc(Cl)cc1 | i | i | i | i | i | i
CC(C)Cn1c(/C=C/c2ccccc2)nc2ccccc21 | nt | -66 | i | i | i | i
O=C(NCCCCCCNC(=O)OCc1ccccc1)OCc1ccccc1 | nt | i | nt | nt | nt | nt
Cc1cc(N=Nc2ccccc2)c(NCC(O)C(O)C(O)CO)cc1C (stereo not drawn) | i | i | i | i | i | i
O=C(Nc1cc2ccccc2oc1=O)c1ccccc1 | 11µM | i | i | i | i | i
COc1ccc(CN2CCN(C(c3ccc(F)cc3)c3ccc(F)cc3)CC2)c(OC)c1OC | nt | -105.7 | nt | nt | nt | nt
SMILES | Luc counter | RXFP1 antag | GALK inh | RXFP1 agonist | PKM2 activator | miR-21 act
CCCCC[C@H](O)/C=C/C1=C(C/C=C\CCCC(=O)O)C(=O)CC1 | i | nt | nt | nt | nt | nt
CCOc1ccccc1NC(=O)NCc1noc2ccc(C)cc12 | nt | i | nt | i | nt | i
COc1cccc2oc(-c3ccccc3)cc(=O)c12 | 16µM | nt | nt | nt | nt | nt
O=C(COc1ccccc1)N1CCN(S(=O)(=O)c2cccs2)CC1 | i | i | i | i | 7.9µM | i
Cc1c(C(=O)NN2CCCCC2)nn(-c2ccc(Cl)cc2Cl)c1-c1ccc(Cl)cc1 | nt | -71 | nt | nt | nt | nt
CC(=O)Nc1ccc2c(c1)Cc1cc(N3C(=O)C=CC3=O)ccc1-2 | nt | -61.4 | nt | nt | nt | nt
CCc1ccc(CN(Cc2ccco2)C(=O)COc2ccc(Cl)cc2C)cc1 | nt | -69 | nt | i | nt | i
COc1ccc(-n2ccc(=O)c3c2CCCC3=O)cc1 | i | i | i | i | 28µM | i
c1ccc2c(c1)Cc1cc3cc4c(cc3nc1-2)OCO4 | 2.82µM | nt | nt | nt | i | nt
O=C1NC2CCCCN2C12CCN(CCCN1c3ccccc3CCc3ccc(Cl)cc31)CC2 (stereo not drawn) | nt | -74 | nt | nt | nt | nt
CSc1oc(-c2ccccc2)nc1S(=O)(=O)c1ccc(F)cc1 | i | i | i | i | i | i
COc1cc(CNC2CCCC2)c(Br)cc1OC1CCCC1 | i | i | i | i | i | i
CN(C)CCNC(=O)/C(=C/c1ccc(-c2ccc(Cl)cc2Cl)o1)NC(=O)c1ccccc1 | i | -70 | i | i | i | ?
Cc1cccc(NC(=O)CSc2n[nH]c(-c3ccncc3)n2)c1C | nt | i | i | i | i | i
O=C(CN1C(=O)/C(=C/c2ccc(F)cc2)SC1=S)NC1CCS(=O)(=O)C1 (stereo not drawn) | nt | -67.3 | i | i | nt | i
CCCC(=O)NC(c1ccc(Cl)cc1Cl)c1ccc2cccnc2c1O (stereo not drawn) | nt | -62 | i | i | i | i
COc1ccc(/C=C/c2nc3ccccc3n2C)cc1 | 2.8µM | i | i | i | i | ?
C[n+]1c2cc(N)ccc2cc2ccc(N)cc21 (tested in a mixture with another compound) | nt | i | nt | nt | nt | nt
NC(=O)NS(=O)(=O)c1ccc(Cl)cc1 | nt | i | nt | nt | nt | nt
CCNC(=O)[C@H]1O[C@@H](n2cnc3c(N)nc(NCCc4ccc(CCC(=O)O)cc4)nc32)[C@H](O)[C@H]1O | i | nt | nt | nt | nt | nt
O=C(/C=C\C=C/c1ccc2c(c1)OCO2)N1CCCCC1 | i | nt | nt | nt | nt | nt
Cc1ccc(C(=O)N/C(=C\c2ccc(-c3ccc(Br)cc3)o2)C(=O)NCCCN(C)C)cc1 | i | -61 | i | i | i | ?
O=C(NCC(c1cccs1)N1CCOCC1)c1cc(=O)[nH]c2ccccc12 (stereo not drawn) | nt | -77 | nt | i | nt | nt
Cc1ccc(OCC(=O)N(Cc2ccco2)Cc2ccco2)cc1 | nt | i | nt | i | nt | i
Cc1cc(Cl)ccc1OCC(=O)N(Cc1ccco1)Cc1ccccc1F | nt | -61 | nt | i | nt | i
CC(=O)c1ccc(NC(=O)c2ccc(NC(=O)CCS(=O)(=O)c3cccs3)cc2)cc1 | i | ? | i | i | i | i

Screens deposited in PubChem BioAssay by National Center for Advancing Translational Sciences (NCATS).
